Screening results: PubChem BioAssay, National Center for Advancing Translational Sciences (NCATS)
MBNL1 CUG block = MBNL1-poly(CUG) RNA binding inhibition; Potency, µM (highest dose often 57.5 µM), for inactives: at the top dose activity change, negative = inhibition, actives largely listed as inhibitors; TR-FRET MBNL1-His/biotin-(CUG)12 binding, 665/545 ratio; 0.036% of 280,000 active; active = well fitted inhibition curve with a large enough effect in the signal ratio, with a control signal flat, not every such curve was filed as active; inconclusive = small, poorly fitted or top-dose-only effect, or effect the other way, or a change in a side signal; inactive = no such curve, though single readings can be large or run the other way; the % refers to the signal ratio; note: % is set by controls: 0 for no effect and ±100 for the full control effect
Target sequence (Q9NR56 whole entry, looked up): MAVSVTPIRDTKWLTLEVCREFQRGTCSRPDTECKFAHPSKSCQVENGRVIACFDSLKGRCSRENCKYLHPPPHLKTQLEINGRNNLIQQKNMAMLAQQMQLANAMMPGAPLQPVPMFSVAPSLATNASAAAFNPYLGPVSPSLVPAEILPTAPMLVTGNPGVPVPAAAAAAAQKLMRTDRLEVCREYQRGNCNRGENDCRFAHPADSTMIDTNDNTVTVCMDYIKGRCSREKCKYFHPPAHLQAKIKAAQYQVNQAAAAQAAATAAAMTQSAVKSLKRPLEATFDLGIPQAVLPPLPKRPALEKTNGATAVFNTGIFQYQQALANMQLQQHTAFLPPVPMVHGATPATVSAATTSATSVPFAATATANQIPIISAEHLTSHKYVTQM
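TR-FRET between His-tagged MBNL1 and biotin-(CUG)12 RNA, detected with Tb anti-His antibody (0.055 ng/ul) and streptavidin-XL665 (5 nM), 60 min at room temperature. Compounds titrated 92 nM to 58 uM; 665/545 nm ratio normalized to buffer and complex controls.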
Abeta rescue = compounds reversing amyloid beta toxicity in yeast; Potency, µM (doses to about 46.1 µM), usual class: activators; AID 1347071; 0.063% of 410,000 active; yeast expressing A-beta42, growth rescue, OD600, 48 h; response scale: 0% DMSO, 100% iron-clioquinol control; note: nearly all actives have a fitted effect of over 55% in size
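Growth rescue measured by 600 nm absorbance after 48 h yeast culture at 30 C with compound. Values normalized between DMSO and an equimolar ferric chloride plus clioquinol control.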
FUS suppressor = suppressors of FUS proteinopathy in yeast | S. cerevisiae FUS-expressing, growth rescue, OD600, 24 h | Potency, µM (series often up to 76.6 µM), actives largely listed as activators | AID 1347120 | 0.24% of 390,000 active;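 note: plate controls were DMSO vehicle for no effect and reference control for full effect; nearly all actives have a fitted effect of over 55% in size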
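Cultures pregrown in 2.5% raffinose medium are shifted to minimal medium containing 2% galactose to express toxic FUS. Compounds are tested at several concentrations. After 24hr at 30C, growth is quantified at 600 nm absorbance.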
GRP78 ERSR act = ER stress response induction in glioma; AID 602332; Potency, µM, without a hit: at the highest dose activation, usual class: activators; 0.02% of 420,000 active; U87-MG GRP78 promoter luciferase reporter, 16 h; note: series mostly up to about 76 µM; % of control where 0% means no effect; nearly all actives have a fitted effect of over 35% in size
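Stably transfected U87-MG glioma cells carrying a GRP78-based luciferase sensor; 16 h compound incubation. Luminescence end-point read 10 min after Bright-Glo addition at room temperature.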
TDP43 rescue = inhibitors of TDP-43 toxicity in yeast. 1.8% of 410,000 active. TDP-43 expressing yeast growth rescue, BacTiter-Glo, 24 h. Potency, µM (series often up to 46.1 µM), for the others: at the top dose growth rescue (activation), actives largely listed as activators; note: % of control where 0% means no effect; nearly all actives have a fitted effect of over 50% in size
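Yeast cells expressing TDP-43 under galactose induction are exposed to compounds for 24 hr at 30 deg C. BacTiter-Glo luminescence measures growth, so protective compounds score as activators.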
aSyn rescue = alpha-synuclein toxicity inhibition in yeast; Yeast expressing alpha-synuclein, growth rescue, BacTiter-Glo, 24 h; AID 652106; Potency, µM (top dose mostly 46.1 µM), for the others: at the highest dose growth rescue (activation), hits mostly activators; 0.14% of 370,000 active; note: % of control where 0% means no effect; nearly all actives have a fitted effect of over 65% in size
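Galactose-induced alpha-syn yeast (OD600=0.02, raffinose-pregrown) + pinned cpd, 24 hr, 30 deg C; growth by BacTiter-Glo luminescence. Growth restoration scores as activation.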
* hit, by the source's call; i = inactive; ? = inconclusive; / = not tested or not shown; ! = not confirmed by another sample; [ ] = remark or other dose. The list is not random: actives were taken first. Their share in the collection is about 2%. Unless noted, calls come from the whole dose curve; as a rule, active = well fitted curve in the direction sought with a large enough effect; inconclusive = small, poorly fitted or top-dose-only effect, or another doubt; inactive = no such curve, though single readings can be large; an effect the other way counts as inactive or inconclusive. Potency is the fitted concentration of half-maximal effect.

SMILES | MBNL1 CUG block | Abeta rescue | FUS suppressor | GRP78 ERSR act | TDP43 rescue | aSyn rescue
N/C(Cc1ccc(Cl)cc1)=N\OC(=O)c1ccc2ccccc2c1 | -3% | i | i | -2% | 6.3µM* | -58%
CCOc1ccc2nc(SC3CC(=O)N(c4ccccc4)C3=O)sc2c1 (configuration not stated) | 4% | i | i | -16% | -6% | -12%
O=C(c1ccccc1C(F)(F)F)N1CCOc2c(cc(-c3nc4ccccc4s3)cc2OC2CCOC2)C1 (configuration not stated) | / | / | / | -2% | / | /
O=C(CC(=O)c1cc(Cl)ccc1O)c1ccccc1 | -2% | i | i | 1% | 10µM* | ?
O=C(NCc1ccccc1)c1nc(S(=O)(=O)Cc2ccc(F)cc2)ncc1Cl | / | i | i | -11% | ? | /
CCc1c(C2(O)CCCCC2)[nH]c2c(C(=O)OC)cc(Cl)cc12 | -6% | i | i | -5% | -85% | -49%
CC(O)(COc1ccccc1)c1ccc2c(c1)CN(Cc1ccccn1)CCO2 (configuration not stated) | / | / | / | -2% | / | /
CCOc1ccc(C2=CC(c3cccc(Br)c3)n3c(nc4ccccc43)N2)cc1Cl (configuration not stated) | / | i | i | 2% | 13µM* | /
CCCCS(=O)c1c(O)c2ccccc2[nH]c1=O (configuration not stated) | 0%[11.5 µM] | i | i | -2% | 11µM* | 17%
O=C(/C=C/c1cccs1)Nc1nccs1 | 5% | i | i | 1% | 11% | 4%
COc1ccc(N2CCN(C(=O)Cc3noc4ccc(C)cc34)CC2)cc1 | / | i | i | -2% | 11µM* | /
Cc1ccc(Nc2nc(N)c([N+](=O)[O-])c(N3CCOCC3)n2)cc1C | ? | ? | i | -1% | 18µM* | 9%
CC(=O)c1cccc(NC(=O)c2cnn(-c3ccccc3)c2C)c1 | -3% | ? | i | 0% | 14µM* | 1%
COc1ccc(S(=O)(=O)Nc2noc3ccccc23)cc1 | -2% | i | i | 0% | 11µM* | -4%
COc1ccc(-c2csc(Nc3cccc(C)n3)n2)cc1 | 5% | i | i | -1% | 18µM* | -27%
COc1cccc(C(=O)Nc2ccccc2N2CCOCC2)c1 | -4% | i | i | -6% | 13µM* | -1%
CC(C)N(Cc1nc(-c2ccccc2)no1)S(=O)(=O)c1ccccc1 | -6% | i | i | -2% | ? | 6%
CN(Cc1ccc(Cl)cc1)C(=O)CCl | -8% | i | i | -15% | 16µM* | -5%
CN(C)c1ccc(/C=C/c2cc3ccccc3c[n+]2C)cc1 | / | / | / | -6% | / | /
CN1C(=S)N(c2cccnc2)C(=O)/C1=C\c1ccc(N(C)C)cc1 | ? | i | ? | -8% | -10%[9.22 µM] | -11%
CCn1c(-c2cccc(OC)c2)nc2cc(NC(C)=O)cc(C(=O)N(C)CC3COCCO3)c21 (configuration not stated) | / | / | / | -5% | / | /
O=C(CCc1ccccc1-c1ccccc1CCNC(=O)c1ccccc1)NCc1ccccc1 | / | / | i | / | / | /
CCC1CN(CC(=O)NC(C)c2c(C)nn(C)c2C)Cc2cc(OC)ccc2O1 (configuration not stated) | / | / | / | -5% | / | /
Cc1ccc(Cn2cc(C(=O)c3ccc(C)cc3)c(=O)c3ccc(C)nc32)cc1 | / | i | i | 1% | 25% | /
CCOC(=O)NN=C1c2ccccc2-c2ccccc21 | ? | i | i | -8% | 5µM* | -1%
SMILES | MBNL1 CUG block | Abeta rescue | FUS suppressor | GRP78 ERSR act | TDP43 rescue | aSyn rescue
COc1ccccc1-c1ccnc(-n2ncc(C(=O)N(C)C(C)c3ccon3)c2C2CC2)n1 (configuration not stated) | / | / | / | 6% | / | /
Cc1nn(C(=O)CNS(=O)(=O)c2ccccc2)c(C)c1Sc1ccc(Cl)cc1 | / | i | / | 1% | 16µM* | -11%
COc1ccc(Nc2nc(NCCO)nc(N3CCCC3)n2)cc1 | / | i | i | -2% | / | /
COc1ccc2c(c1)-c1nc(-n3ncc(C(=O)N(C)CC4CCCN(C)C4)c3C3CC3)ncc1CC2 (configuration not stated) | / | / | / | -2% | / | /
Cc1ccccc1OCC(=O)N/N=C/c1ccc([N+](=O)[O-])o1 | ? | i | i | -2% | 11% | 5%
COC(=O)c1ccccc1NC(=O)CSc1nnc(Cc2ccc(Cl)cc2)o1 | 1% | i | i | -3% | 25µM* | 6%
CCOc1ccc(C(=O)CC(C(=O)O)N2CCCCC2)cc1 (configuration not stated) | / | i | i | -14% | 35µM* | 1%[1.84 µM]
CCOc1ccc(NC(=O)CN(c2cccc(C(F)(F)F)c2)S(C)(=O)=O)cc1 | -22% | i | i | 1% | 13µM* | 4%
COc1cccc(/C=C2\Oc3cc(OCC(=O)N4Cc5ccccc5C[C@H]4C(=O)O)ccc3C2=O)c1 | ? | i | 28µM* | 0% | 4% | 7%
COc1cccc(COC(=O)c2nn(-c3ccccc3)nc2N)c1 | 0% | i | i | -2% | 35µM*! | -4%
Clc1cccc(CNc2ccn3nc(-c4ccccc4)cc3n2)c1 | / | ? | i | -5% | 13µM* | ?
O=C1CCCc2c1sc1nc3n(c(=O)c21)CCCCC3 | ? | i | i | 0% | 21% | -2%
COc1cc(-c2c(OC)cccc2OC)cc2c1OCCN(C(=O)CCC(=O)c1ccc(F)cc1)C2 | / | / | / | -3% | / | /
CC(=O)c1ccccc1NC(=O)COC(=O)c1c(C)nn(-c2ccccc2)c1C | / | i | i | 4% | 24% | -15%
Cc1ccc(-c2ccc(/C=N/O)o2)cc1[N+](=O)[O-] | ? | i | i | 4% | 13µM* | -19%
Cc1ccccc1NS(=O)(=O)c1ccc2[nH]c3c(c2c1)CCCCC3 | / | i | 35µM* | -2% | ? | ?
C#Cc1ccc(NC(=O)C2(C)CCN2C(=O)Cc2ccc(C(C)C)cc2)cc1 (configuration not stated) | / | i | i | -1% | 35µM* | 13%
Cc1ccc(C(=O)O/N=C(\N)c2ccccn2)cc1C | -2% | i | i | -14% | 10µM* | -17%
COC(=O)c1ccc(Nc2nc(-c3ccc(C)cc3)nc3ccccc23)cc1 | / | i | i | 1% | 14µM* | /
COc1cc(-c2cc(C)c3cccc(OC)c3n2)cc2c1OCCN(C(=O)Cn1nc(C)cc1C)C2 | / | / | / | 1% | / | /
COC(=O)[C@]12CCCCC=C1N(CCc1ccc(OC)c(OC)c1)C(=O)[C@H](CC(=O)NCc1ccccc1)C2 | / | i | ? | / | 0% | 1%
O=C(Nc1ccccc1)OCC1COC(c2ccccc2)(c2ccccc2)O1 (configuration not stated) | / | i | / | 1% | 20µM* | 11%
